From PubChem BioAssay AID720690 (Broad Institute, 2013) come the findings set out here.

Potency and affinity values are given separately. Activity calls are given as the source filed them.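 How the source made its calls: active means every repeat run showing a signal drop whose fitted half-maximal concentration is at most twice the top tested concentration; inconclusive means repeat runs disagree, or flat partial drop, or poor fit; inactive means the rest.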

The assay in a line: HEK293T cytotoxicity, dose response, cytotoxicity control for miR-122 modulator project, cell-based, activator set, cherry-pick (AID 720690). As to conditions: HEK293T viability, CellTiter-Glo luminescence, 48 h; series mostly up to 26 µM. (In general: Cellular ATP, detected with luciferase, serves as a proxy for viable cell number.)
Regarding `CCCNC(=O)N1[C@@H]2CN(C(=O)c3ccccc3)c3ccccc3[C@@H]2[C@@H]1CO`, the molecule was classed as inactive.
On to `CC(C)NC(=O)N(C)C[C@H]1Oc2cc(C#C[C@H](C)O)ccc2S(=O)(=O)N([C@@H](C)CO)C[C@H]1C`, for which the molecule was called inactive.
For `CCNC(=O)C[C@H]1CC[C@@H]2[C@@H](COc3ccc(NC(=O)c4cccc(C(F)(F)F)c4)cc3C(=O)N2C)O1` the value was “inactive”; for `C/C=C/c1ccc2c(c1)O[C@H](CN(C)C(=O)Cc1cccnc1)[C@H](C)CN([C@H](C)CO)S2(=O)=O`, “inactive”.
As to `O=C(N/N=C/c1ccco1)c1cccc(N2CCCC2=O)c1`, the call was inactive.
For `COc1cccc(C(=O)Nc2ccc3c(c2)C(=O)N(C)[C@@H]2CC[C@H](CC(=O)NCc4ccc(F)cc4)O[C@@H]2CO3)c1`, the molecule was called inactive.
For `CN1C(=O)c2cc(NC(=O)c3cccc(F)c3)ccc2OC[C@H]2O[C@@H](CC(=O)O)CC[C@@H]21` the value was “inactive”.
To `C[C@H]1CN([C@@H](C)CO)C(=O)c2cc(-c3ccc(C#N)cc3)cnc2O[C@H]1CN(C)C(=O)Nc1ccc(C(F)(F)F)cc1` belongs “inactive”; to `CCC(=O)N(C)C[C@@H]1[C@@H](c2ccccc2)[C@H](CO)N1Cc1cccnc1`, “inactive”; to `Cc1c(CC(=O)NCCCC(=O)O)c(=O)oc2cc3occ(-c4ccccc4)c3cc12`, “inactive”.
Consider `COc1cccc(-c2nc(NCCN3CCOCC3)c3ccccc3n2)c1O`, for which the call was inactive.
For `CCN(C[C@H]1[C@@H](c2ccccc2)[C@@H](CO)N1C(=O)COC)S(C)(=O)=O`, the call was inactive.
Consider `CN1C(=O)c2cc(NC(=O)c3cccc(F)c3)ccc2OC[C@@H]2O[C@H](CC(=O)Nc3ccccc3)CC[C@H]21`, for which the call was inactive.
Take `CCOc1ccc(NC(=S)N(CCCN2CCCC2)Cc2cccn2Cc2ccc(Cl)cc2)cc1`: the result was inactive.
Take `COc1ccc(N2CCc3c(C)nc4c(OC)cc(OC)cc4c32)c(OC)c1`: the outcome was inactive.
To `CN1C(=O)c2cc(NC(=O)c3cccc(F)c3)ccc2OC[C@H]2O[C@@H](CC(=O)NC3CCC3)CC[C@H]21` belongs “inactive”; to `CC(=O)N1[C@H](CO)[C@H](c2ccccc2)[C@@H]1CN(C(=O)c1ccc(F)cc1)C(C)C`, “inactive”; to `C/C=C/c1ccc([C@H]2[C@@H](CO)N[C@@H]2CN(C(=O)c2ccccc2F)C(C)C)cc1`, “inactive”.
As for `CN1C(=O)c2cc(NC(=O)Nc3ccc(Cl)cc3)ccc2OC[C@@H]2O[C@@H](CC(=O)NCCN3CCCCC3)CC[C@H]21`, the call was inactive.
With `Cc1cc(C(=O)Nc2ccc3c(c2)C(=O)N(C)[C@@H]2CC[C@H](CC(=O)N[C@@H](C)c4ccccc4)O[C@H]2CO3)no1`, the outcome was inactive.
`COC(=O)c1cc(NS(=O)(=O)c2ccc3c(c2)CCC(=O)N3)cc(C(=O)OC)c1`: the call was inactive.
For `CCCC(=O)Nc1ccc2c(c1)C(=O)N(C)[C@@H]1CC[C@H](CC(=O)N3CCc4ccccc4C3)O[C@H]1CO2`, the outcome was inactive.
Turning to `CC(C)C#Cc1ccc2c(c1)O[C@H](CN(C)C(=O)Nc1ccccc1)[C@H](C)CN([C@@H](C)CO)S2(=O)=O`, the molecule was called inactive.
On to `Cc1cc2n(n1)C(c1cn(-c3ccccc3)nc1C)Nc1c(C)cccc1-2` (stereo not given), for which the call was inactive.
For `Cc1cccc(NC(=O)C[C@H]2CC[C@H]3[C@@H](COc4ccc(NC(=O)NC(C)C)cc4C(=O)N3C)O2)c1` the value was “inactive”; for `CCCNC(=O)C[C@H]1CC[C@@H]2[C@H](COc3ccc(NC(=O)c4cc(F)cc(F)c4)cc3C(=O)N2C)O1`, “inactive”.
For the molecule `CN(C[C@H]1N[C@@H](CO)[C@H]1c1ccc(-c2cccc(F)c2)cc1)C(=O)C1CCC1`, the call was inactive.
For `CNC[C@@H]1Oc2cc(C#CC3CCCC3)ccc2S(=O)(=O)N([C@@H](C)CO)C[C@@H]1C` the value was “inactive”; for `C/C=C/c1ccc2c(c1)O[C@H](CN(C)C(=O)c1cnccn1)[C@H](C)CN([C@@H](C)CO)S2(=O)=O`, “inactive”; for `Cc1ccc(-c2ccc3c(c2)O[C@H](CN(C)Cc2cncnc2)[C@H](C)CN([C@@H](C)CO)S3(=O)=O)cc1`, “inactive”.
`COCC(=O)Nc1ccc2c(c1)C(=O)N(C)[C@@H]1CC[C@H](CC(=O)Nc3cn(C)nc3C)O[C@H]1CO2`: the molecule was classed as inactive.
For `COCC(=O)N(C)C[C@@H]1[C@@H](c2ccccc2)[C@H](CO)N1C(=O)Cc1ccncc1` the value was “inactive”; for `CCN(C[C@H]1[C@H](c2ccccc2)[C@@H](CO)N1C(=O)C1CC1)C(=O)NC1CCCC1`, “inactive”; for `CCNC(=O)Nc1ccc2c(c1)C(=O)N(C)[C@@H]1CC[C@H](CC(=O)NCC3CC3)O[C@@H]1CO2`, “inactive”.
To `COCC(=O)Nc1ccc2c(c1)C(=O)N(C)[C@@H]1CC[C@@H](CC(=O)NC3CCCC3)O[C@@H]1CO2` belongs “inactive”; to `CC(C)C(=O)Nc1ccc2c(c1)C(=O)N(C)[C@H]1CC[C@@H](CC(=O)NCc3ccccc3F)O[C@H]1CO2`, “inactive”.
Turning to `CN1C(=O)c2cc(NC(=O)Nc3ccc(Cl)cc3)ccc2OC[C@H]2O[C@H](CC(=O)NCCN3CCCCC3)CC[C@H]21`, the outcome was inactive.
To `CN(C[C@@H]1[C@@H](c2ccccc2)[C@H](CO)N1C(=O)C1CCC1)C(=O)c1ccccn1` belongs “inactive”; to `Cc1ccc(-c2nc(C(Cl)Cl)c3ccccc3n2)cc1`, “inactive”.
To `CN(C(=O)c1ccccc1Cl)C1CCCCC1` belongs “inactive”.
